# In PubChem BioAssay:
# Calls of active or inactive are those of the source.
# Key:
# Albumin (Bos taurus) = Albumin (Bos taurus) (UniProt P02769); assay: compounds binding labelled BSA control protein – biochemical, small-molecule microarray, Alexa647 label, 635/667 nm fluorescence, artefact control for SMM control protein annotation, profiling panel (AID 1118); settings: BSA-A647 binding, fluorescence 635 nm, higher = more signal;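 further: score merges 667 nm emission intensity and signal-to-noise per printed compound spot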
# Albumin (Bos taurus), sequence (P02769 whole entry, looked up): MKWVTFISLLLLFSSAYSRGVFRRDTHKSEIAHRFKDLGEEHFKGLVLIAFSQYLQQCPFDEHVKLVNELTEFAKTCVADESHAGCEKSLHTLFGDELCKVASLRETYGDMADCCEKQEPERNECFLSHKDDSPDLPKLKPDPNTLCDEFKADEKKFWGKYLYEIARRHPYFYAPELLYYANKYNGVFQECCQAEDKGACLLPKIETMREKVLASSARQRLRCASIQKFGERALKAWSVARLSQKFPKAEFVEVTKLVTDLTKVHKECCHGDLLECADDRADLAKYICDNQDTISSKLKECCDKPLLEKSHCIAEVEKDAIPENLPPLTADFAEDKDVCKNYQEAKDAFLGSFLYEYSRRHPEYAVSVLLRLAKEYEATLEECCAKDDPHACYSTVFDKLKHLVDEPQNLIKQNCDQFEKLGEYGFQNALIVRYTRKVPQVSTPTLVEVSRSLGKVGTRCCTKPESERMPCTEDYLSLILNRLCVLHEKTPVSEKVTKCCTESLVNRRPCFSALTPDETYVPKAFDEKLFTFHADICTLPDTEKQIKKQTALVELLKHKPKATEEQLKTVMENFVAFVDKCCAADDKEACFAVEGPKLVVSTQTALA
# [1] = probe aXIP binding to arrayed compounds – biochemical, NeuroSMM set, 635/667 nm fluorescence, primary screen (AID 1119); settings: small-molecule microarray, higher = more signal, called active from +8 up or from −8 down;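 further: probe is the protein aXip251-270 applied at 1 µg/mL to compound-printed slides; binding of probe to printed compounds measured as 667 nm fluorescence plus signal to noise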
# [2] = probe aNOTCH3 binding on compound microarray – biochemical, small-molecule microarray, 635/667 nm fluorescence, primary screen (AID 1120); settings: higher = more signal;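 further: probe is a biotin-tagged antibody raised against NOTCH3 rather than NOTCH3 protein; score merges spot fluorescence near 667 nm with spot signal to noise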
# [3] = probe aNOTCH2 binding on compound microarray – biochemical, small-molecule microarray, 635/667 nm fluorescence, primary screen (AID 1121); settings: higher = more signal;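 further: score merges feature fluorescence read at 667 nm with its signal to noise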
# [4] = biological target: Carbonic anhydrase 2 (Homo sapiens) (UniProt P00918); assay: compounds binding carbonic anhydrase 2 – biochemical, small-molecule microarray, Alexa647-labelled CAII, profiling panel (AID 1122); settings: CAII-A647 binding fluorescence, higher = more signal
# [5] = COS7 lysate on small-molecule microarray, probe aHis, 635 nm (AID 1123); settings: COS7 cell lysate, fluorescence, higher = more signal;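 further: z-score combines 667nm fluorescence intensity with signal-to-noise per printed compound spot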
# [6] = probe aLAP1 signal on lysate-treated microarray – cell lysate, small-molecule microarray, COS7 lysate, primary screen (AID 1124); settings: probe aLAP1, fluorescence, higher = more signal;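 further: lysate comes from COS7 cells expressing LAP1 and is applied at 0.3 µg/mL; score merges spot fluorescence near 667 nm with signal-to-noise over triplicate slides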
# Sam68 (KHDRBS1) = assay: compounds binding KHDRBS1 protein – biochemical, small-molecule microarray, 635 nm fluorescence, primary screen (AID 1125); settings: higher = more signal;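 further: score merges 667 nm channel intensity with signal to noise over triplicate slides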
# [7] = tested on: Chordin-like protein 2 (CHRDL2); assay: compounds binding chordin-like 2 – biochemical, small-molecule microarray, 635 nm fluorescence, primary screen (AID 1126); settings: fluorescence 635 nm, higher = more signal;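 further: printed compound slides probed with Chrdl2 protein at 4 µg/mL for 1 h at 4 C; score merges 667 nm emission intensity with signal to noise over three replicate slides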
# [8] = biological target: Concanavalin-A (Canavalia ensiformis) (UniProt P02866); assay: compounds binding concanavalin A lectin – biochemical, small-molecule microarray, Alexa647 label, 635 nm, artefact control for SMM control protein annotation, primary screen (AID 1127); settings: ConA-A647 binding fluorescence, higher = more signal;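 further: z combines 667 nm emission intensity with signal-to-noise across three replicate slides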
# Concanavalin-A (Canavalia ensiformis), sequence (P02866 whole entry, looked up): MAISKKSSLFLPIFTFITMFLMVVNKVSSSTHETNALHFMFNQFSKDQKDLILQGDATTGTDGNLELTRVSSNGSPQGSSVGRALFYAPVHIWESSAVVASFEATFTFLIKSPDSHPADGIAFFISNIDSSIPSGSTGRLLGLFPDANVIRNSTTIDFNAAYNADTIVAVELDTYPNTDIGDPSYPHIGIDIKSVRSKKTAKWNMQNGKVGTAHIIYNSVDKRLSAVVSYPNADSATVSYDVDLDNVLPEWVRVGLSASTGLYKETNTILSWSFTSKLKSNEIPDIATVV
# [9] = compounds binding Alexa647 anti-His antibody – biochemical, small-molecule microarray, 635 nm fluorescence, artefact control for SMM control protein annotation, primary screen (AID 1128); settings: higher = more signal;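 further: score merges feature fluorescence with signal-to-noise for each printed compound spot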
# [10] = tested on: Human papillomavirus type 1a E7 protein (residues 1-88); assay: HPV1a E7 small-molecule binders, primary screen, biochemical, small-molecule microarray, residues 1-88, 635 nm (AID 1129); settings: small-molecule microarray binding, fluorescence 635 nm; higher = more signal
# [11] = biological target: Focal adhesion kinase 1 (Homo sapiens) (UniProt Q05397); assay: PTK2 protein binding on printed compound slides – biochemical, small-molecule microarray, 635/667 nm fluorescence, BSA, DTT, primary screen (AID 1130); settings: 635 nm fluorescence, higher = more signal;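 further: composite of spot emission at 667 nm and signal to noise over triplicate slides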
# Focal adhesion kinase 1 (Homo sapiens), sequence (Q05397 whole entry, looked up): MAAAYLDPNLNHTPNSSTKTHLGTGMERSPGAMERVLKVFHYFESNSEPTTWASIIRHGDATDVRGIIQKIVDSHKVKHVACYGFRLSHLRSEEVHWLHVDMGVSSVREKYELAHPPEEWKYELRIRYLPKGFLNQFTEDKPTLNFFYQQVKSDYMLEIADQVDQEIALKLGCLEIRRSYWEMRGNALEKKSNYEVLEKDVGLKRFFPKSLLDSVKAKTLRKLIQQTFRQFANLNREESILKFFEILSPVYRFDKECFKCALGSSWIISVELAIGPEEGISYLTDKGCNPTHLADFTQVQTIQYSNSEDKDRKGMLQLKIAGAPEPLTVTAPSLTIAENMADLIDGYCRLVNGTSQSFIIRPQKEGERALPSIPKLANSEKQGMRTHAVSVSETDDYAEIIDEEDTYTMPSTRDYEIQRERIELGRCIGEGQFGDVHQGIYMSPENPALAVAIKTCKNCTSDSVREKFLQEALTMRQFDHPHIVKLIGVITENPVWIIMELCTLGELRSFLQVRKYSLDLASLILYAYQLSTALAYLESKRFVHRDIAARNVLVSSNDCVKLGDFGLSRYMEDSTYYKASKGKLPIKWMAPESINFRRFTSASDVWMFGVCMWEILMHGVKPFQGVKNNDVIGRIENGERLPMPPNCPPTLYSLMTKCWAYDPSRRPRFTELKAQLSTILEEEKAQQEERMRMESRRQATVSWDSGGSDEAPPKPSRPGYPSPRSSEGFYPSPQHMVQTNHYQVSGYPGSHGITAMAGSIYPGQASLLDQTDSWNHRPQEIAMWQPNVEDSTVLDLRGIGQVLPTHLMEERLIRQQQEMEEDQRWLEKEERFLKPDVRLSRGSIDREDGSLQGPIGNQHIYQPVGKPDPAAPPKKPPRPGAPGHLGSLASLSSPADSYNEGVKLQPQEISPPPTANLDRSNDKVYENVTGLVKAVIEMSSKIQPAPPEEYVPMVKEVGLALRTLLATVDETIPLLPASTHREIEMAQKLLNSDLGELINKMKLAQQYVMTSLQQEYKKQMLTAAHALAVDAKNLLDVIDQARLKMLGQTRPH
# [12] = tested on: Fibrinogen (Alexa647-labelled); assay: Alexa647-fibrinogen binding to printed small molecules – biochemical, small-molecule microarray, 635/667 nm fluorescence, artefact control for SMM control-protein annotation, profiling panel (AID 1131); settings: fibrinogen-A647 binding fluorescence, higher = more signal;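 further: z-score merges 667 nm fluorescence with per-spot signal-to-noise over triplicate slides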
# [13] = biological target: Follistatin (Homo sapiens) (UniProt P19883); assay: FST protein binding to printed compounds – biochemical, small-molecule microarray, 635/667 nm fluorescence, primary screen (AID 1132); settings: 635 nm fluorescence, higher = more signal
# Follistatin (Homo sapiens), sequence (P19883 whole entry, looked up): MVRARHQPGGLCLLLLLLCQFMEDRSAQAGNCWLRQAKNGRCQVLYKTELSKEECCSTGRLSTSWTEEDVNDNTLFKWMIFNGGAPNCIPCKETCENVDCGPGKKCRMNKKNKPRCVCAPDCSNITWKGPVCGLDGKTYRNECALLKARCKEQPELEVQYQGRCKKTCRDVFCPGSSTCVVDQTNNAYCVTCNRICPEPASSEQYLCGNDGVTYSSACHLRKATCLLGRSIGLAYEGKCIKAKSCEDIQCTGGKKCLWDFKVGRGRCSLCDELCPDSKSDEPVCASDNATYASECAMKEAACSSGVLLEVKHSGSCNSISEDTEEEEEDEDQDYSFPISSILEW
# [14] = biological target: Fibroblast growth factor 2 (Homo sapiens) (UniProt P09038); assay: basic fibroblast growth factor binding to printed compounds – biochemical, small-molecule microarray, 635/667 nm fluorescence, primary screen (AID 1133); settings: FGF2, fluorescence 635/667, higher = more signal
# Fibroblast growth factor 2 (Homo sapiens), sequence (P09038 whole entry, looked up): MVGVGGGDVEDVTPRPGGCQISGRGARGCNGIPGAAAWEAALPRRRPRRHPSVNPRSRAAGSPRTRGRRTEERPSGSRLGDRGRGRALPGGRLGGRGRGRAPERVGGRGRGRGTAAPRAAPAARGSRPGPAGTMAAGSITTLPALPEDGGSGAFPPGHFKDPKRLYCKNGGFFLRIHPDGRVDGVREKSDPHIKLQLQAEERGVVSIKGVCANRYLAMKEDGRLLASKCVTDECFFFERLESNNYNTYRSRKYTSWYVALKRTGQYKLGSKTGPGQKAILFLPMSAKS
# [15] = JC-1 mitochondrial potential readout, lung cancer cells – cell-based, A549, JC-1 fluorescence, basal, 24 h, 100 nL, profiling panel (AID 1138); settings: higher = more signal;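 further: A549 lung adenocarcinoma cells under basal conditions with no added stimulus; test concentration not given here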
# Lefty1 = Lefty1 protein binding to printed compounds – biochemical, small-molecule microarray, 635/667 nm fluorescence, primary screen (AID 1139); settings: fluorescence 635/667, higher = more signal
# [16] = tested on: wheat germ agglutinin (Triticum aestivum), Alexa647-labelled; assay: Alexa647-WGA lectin binding to printed small molecules – biochemical, small-molecule microarray, 635/667 nm fluorescence, artefact control for SMM control-protein annotation, profiling panel (AID 1140); settings: WGA-A647 binding, 635 nm fluorescence, higher = more signal;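 further: score merges 667 nm feature emission with signal to noise over triplicate slides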
# [17] = biological target: Luciferin 4-monooxygenase (Photinus pyralis) (UniProt P08659); assay: inhibition of purified Photinus pyralis luciferase – biochemical, luminescence, purified enzyme, 2006 set, primary screen (AID 1141); settings: purified firefly luciferase, SteadyGlo luminescence, 30 min; higher = more signal, called active from +8 up or from −8 down;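 further: cell-free assay with purified firefly luciferase at 100 ng per well in PBS; test concentration not given here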
# Luciferin 4-monooxygenase (Photinus pyralis), sequence (P08659 whole entry, looked up): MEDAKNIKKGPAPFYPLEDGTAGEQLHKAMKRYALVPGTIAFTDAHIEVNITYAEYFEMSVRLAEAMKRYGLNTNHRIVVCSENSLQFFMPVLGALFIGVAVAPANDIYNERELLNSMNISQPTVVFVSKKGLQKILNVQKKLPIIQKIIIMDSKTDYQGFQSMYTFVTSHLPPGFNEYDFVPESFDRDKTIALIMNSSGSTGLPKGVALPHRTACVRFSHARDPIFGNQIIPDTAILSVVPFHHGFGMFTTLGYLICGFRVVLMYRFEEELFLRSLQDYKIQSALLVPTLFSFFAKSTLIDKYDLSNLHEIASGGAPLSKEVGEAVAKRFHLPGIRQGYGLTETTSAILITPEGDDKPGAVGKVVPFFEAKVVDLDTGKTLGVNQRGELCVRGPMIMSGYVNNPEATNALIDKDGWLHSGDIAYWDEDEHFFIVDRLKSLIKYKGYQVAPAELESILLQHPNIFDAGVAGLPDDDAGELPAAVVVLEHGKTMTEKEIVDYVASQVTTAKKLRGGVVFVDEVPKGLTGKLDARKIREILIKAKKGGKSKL
SMILES,composite z-score (Albumin (Bos taurus)),composite Z-score [1],composite z-score [2],composite z-score [3],composite z-score [4],composite z-score [5],composite z-score [6],composite z-score (Sam68 (KHDRBS1)),composite z-score [7],composite z-score [8],composite z-score [9],composite z-score [10],composite z-score [11],composite z-score [12],composite z-score [13],composite z-score [14],z-score [15],composite z-score (Lefty1),composite z-score [16],z-score [17]
O=C1O[C@H](c2ccccc2)[C@H](c2ccccc2)N2[C@H]1[C@@H](C(=O)NC[C@H](O)c1ccccc1)[C@]1(C(=O)Nc3ccccc31)[C@H]2c1ccc(OCCO)cc1,0.466,-0.249 (inactive),-0.0647,-0.082,0.59,1.67,0.218,1.31,0.25,1.14,1.77,1.2,1.06,0.743,0.992,0.655,-0.253,0.0702,0.864,-0.609 (inactive)
CN1C(=O)C2C=CC(C(O)C3=C[C@H]4C[C@@H](C3)C4(C)C)N(Nc3ccccc3)C2C1=O (stereo not given in full),0.566,-0.636 (inactive),0.169,-0.0712,0.645,1.75,-0.678,1.31,0.307,0.782,0.274,1.19,0.608,0.816,1.18,0.0364,-0.838,0.446,0.782,-0.179 (inactive)
C[C@@]1([C@@H](NC(=O)c2ccccc2)c2ccc(-c3ccccc3)cc2)C[C@H]1C1CCCCC1,0.373,0.309 (inactive),0.106,0.378,-0.137,0.121,-0.0002,-1.66,-1.51,-0.867,-1.28,-0.202,0.327,-0.695,-0.548,-1,-0.507,-0.848,0.519,1.32 (inactive)
CCCC[C@@H]1C[C@H]1[C@@H](NC(=O)c1ccco1)c1ccc(C(=O)OC)cc1,0.623,0.224 (inactive),-0.0967,-0.11,0.39,0.792,0.187,0.0166,0.0374,-0.112,-0.499,0.149,0.214,0.0507,-0.943,-1.42,-0.814,-0.431,0.586,1.94 (inactive)
CN(C)C(=O)[C@]1(Cc2ccccc2N=[N+]=[N-])N=C(c2ccc(OCCCO)cc2)O[C@@H]1c1ccccc1,0.724,-0.316 (inactive),0.0522,-0.0013,0.623,2.22,0.644,1.31,0.0709,1.13,1.03,1.22,0.633,0.882,1.31,1.58,1.71,0.0484,0.986,-1.08 (inactive)
C=CCOC(=O)[C@H]1[C@@H]2C(=O)O[C@@H](c3ccccc3)[C@@H](c3ccccc3)N2[C@@H](c2ccc(OCCOC(=O)[C@@H]3C[C@@H]4C(=O)N5CCC[C@H]5C(=O)N4[C@@H]3c3cccc(OCCO)c3)cc2)[C@]12C(=O)Nc1ccccc12,-0.292,0.594 (inactive),0.336,0.0087,0.192,1.73,0.383,1.29,0.902,1.17,2.53,1.19,0.701,0.686,1.3,1.51,-1.5,1.14,0.847,-0.187 (inactive)
CC(=O)NCCCC[C@@H]1NC(=O)[C@@H]2C[C@H](C(=O)NCCCCN(C)C)[C@H](c3cccc(OCCO)c3)N2C1=O,-0.374,0.714 (inactive),-0.186,-0.112,0.57,0.944,0.511,0.259,0.462,0.664,0.605,-0.158,-0.208,-0.908,1.21,1.08,-0.446,0.471,-0.159,0.603 (inactive)
COC(=O)[C@@]1(Cc2ccc(OC)cc2)[C@H]2c3cc(C(=O)N4CCCC4)n(Cc4ccccc4)c3C[C@H]2CN1C(=O)c1ccccc1,1.05,0.401 (inactive),1.75,1.06,0.791,3.09,0.399,0.846,-0.401,1.08,3,1.25,1.32,1,0.506,-0.368,0.581,-0.292,1.1,2.01 (inactive)
COc1cc2c(cc1OC)CN(C(=O)[C@H]1[C@@H]3C(=O)O[C@@H](c4ccccc4)[C@@H](c4ccccc4)N3[C@@H](c3ccc(O)cc3)[C@]13C(=O)Nc1ccc(C#CC4=CCCCC4)cc13)CC2,0.672,0.721 (inactive),0.533,-0.0411,0.561,1.74,0.969,1.31,0.575,1.14,2.11,1.19,-0.0164,0.666,1.22,0.86,0.0961,1.2,1.12,-1.1 (inactive)
O=C(NCc1ccc(F)cc1)[C@H]1C[C@H]2C(=O)N[C@@H](Cc3ccccc3)C(=O)N2[C@H]1c1ccc(O)cc1,-1.22,0.239 (inactive),-0.323,-0.159,0.606,1.56,-0.516,-0.109,0.371,0.368,1.53,0.526,0.063,-0.102,1.38,1.59,0.574,-0.169,-0.262,-0.568 (inactive)
C=CCC(OC(C)=O)[C@@H]1[C@@H](N(Cc2ccc(-c3ccccc3)cc2)C(=O)Cc2ccc(F)cc2)c2cc(OCCCO)ccc2N1C(=O)c1ccc(-c2ccccc2)cc1 (stereo not given in full),0.127,-0.405 (inactive),0.0905,-0.141,-0.249,-0.338,0.0362,0.0072,0.528,-0.136,-0.414,-1.03,-0.0744,0.259,0.267,-0.297,0.796,-0.0123,-0.217,1.03 (inactive)
